Source: PubChem BioAssay (NCATS)
Values without a mark were called inactive. Inconclusive results are not listed. Active and inactive are the calls of the source. Unless noted, calls follow the shape of the dose curve; as a rule, active = well fitted curve in the direction sought with a large enough effect; inconclusive = small, poorly fitted or top-dose-only effect, or another doubt; inactive = no such curve, though single readings can be large; an effect the other way counts as inactive or inconclusive.

Target: Cytochrome P450 2C9 (Homo sapiens) (UniProt P11712)
Assay: qHTS Assay for Inhibitors and Substrates of Cytochrome P450 2C9 (AID 883); also: nearly all actives have a fitted effect of over 60% in size; also: potency is read from the fitted curve at half-maximal effect
Settings: recombinant CYP2C9, luciferin-H luminescence, 60 min; series mostly up to 57.1 µM
Outline: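 Turnover of Luciferin-H (100uM, KM) by 10nM human CYP2C9 was measured over 60 min at 37C with NADPH regeneration; inhibitors and some substrates reduce luminescence. Data normalized to sulphaphenazole 57uM.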

Chain of Cytochrome P450 2C9 (Homo sapiens) (P11712 whole entry, looked up): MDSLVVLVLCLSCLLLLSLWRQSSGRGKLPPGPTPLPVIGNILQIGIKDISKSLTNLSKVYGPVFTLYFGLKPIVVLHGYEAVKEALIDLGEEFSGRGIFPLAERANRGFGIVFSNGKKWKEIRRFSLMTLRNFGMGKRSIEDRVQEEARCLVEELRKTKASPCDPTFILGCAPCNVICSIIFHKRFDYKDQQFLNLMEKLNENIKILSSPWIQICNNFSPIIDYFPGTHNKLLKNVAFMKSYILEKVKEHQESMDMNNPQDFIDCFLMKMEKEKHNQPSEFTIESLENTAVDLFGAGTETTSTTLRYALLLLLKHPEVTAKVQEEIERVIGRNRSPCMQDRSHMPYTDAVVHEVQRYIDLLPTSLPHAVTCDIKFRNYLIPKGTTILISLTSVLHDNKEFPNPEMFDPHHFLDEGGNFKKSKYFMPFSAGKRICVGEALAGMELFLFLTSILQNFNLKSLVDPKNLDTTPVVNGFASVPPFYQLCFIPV

Row | SMILES | Potency
1 | N#CCCn1c(=O)c(-c2ccc(Cl)cc2)nc2cnc(N3CCOCC3)nc21 | inactive
2 | COc1ccc2[nH]cc(CCNc3ncncc3-c3ccccc3OC)c2c1 | 0.251 µM (active)
3 | COCCn1c(=O)c(-c2ccccc2)nc2cnc(Oc3cccc(Cl)c3)nc21 | 0.501 µM (active)
4 | CCNc1ncc2nc(CCc3ccccc3)c(=O)n(CCC#N)c2n1 | 6.31 µM (active)

Target: Cytochrome P450 3A4 (Homo sapiens) (UniProt P08684)
Assay: qHTS Assay for Inhibitors and Substrates of Cytochrome P450 3A4 (AID 884); also: potency is read from the fitted curve at half-maximal effect; nearly all actives have a fitted effect of over 50% in size
Settings: recombinant CYP3A4, Luciferin-PPXE luminescence; series mostly up to 57.1 µM
Outline: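 Luminescent readout of luciferin produced by CYP3A4 (20 nM) dealkylation of Luciferin-PPXE, 25 uM (its KM). NADPH-driven reaction ran 60 min at RT after 10 min compound preincubation; data scaled to 57 uM ketoconazole as 100% inhibition.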

Chain of Cytochrome P450 3A4 (Homo sapiens) (P08684 whole entry, looked up): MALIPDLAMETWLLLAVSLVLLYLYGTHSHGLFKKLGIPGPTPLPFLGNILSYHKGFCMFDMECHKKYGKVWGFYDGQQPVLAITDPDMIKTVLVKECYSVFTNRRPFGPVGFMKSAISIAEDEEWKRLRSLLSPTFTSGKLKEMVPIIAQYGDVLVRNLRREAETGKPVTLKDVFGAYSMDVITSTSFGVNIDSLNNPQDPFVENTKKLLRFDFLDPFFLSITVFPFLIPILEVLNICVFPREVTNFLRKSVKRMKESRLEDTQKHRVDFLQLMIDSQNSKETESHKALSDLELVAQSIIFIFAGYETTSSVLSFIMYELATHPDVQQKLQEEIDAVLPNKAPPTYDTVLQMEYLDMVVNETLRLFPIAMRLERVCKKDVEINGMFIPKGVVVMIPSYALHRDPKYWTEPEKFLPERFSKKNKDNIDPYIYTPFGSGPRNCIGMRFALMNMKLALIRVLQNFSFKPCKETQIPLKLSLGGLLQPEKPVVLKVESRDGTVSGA

Row | SMILES | Potency
5 | CN(C)c1ccc(-c2cncnc2NCCN2CCOCC2)cc1 | 3.16 µM (active)
6 | COc1ccccc1CNc1cc(-c2cccnc2)ncn1 | 0.631 µM (active)
7 | COc1ccc2[nH]cc(CCNc3cc(-c4cccc(C#N)c4)ncn3)c2c1 | 3.98 µM (active)
8 | COc1ccccc1-c1ccc2ncnc(N3CCOCC3)c2c1 | 6.31 µM (active)
9 | Cc1cnc(CNc2ncnc3ccc(-c4ccccc4C)cc23)cn1 | 3.98 µM (active)

Target: Cytochrome P450 3A4 (Homo sapiens) (UniProt P08684)
Assay: qHTS Assay for Activators of Cytochrome P450 3A4 (AID 885); also: nearly all actives have a fitted effect of over 65% in size
Settings: recombinant CYP3A4, Luciferin-PPXE luminescence, 60 min; series mostly up to 57.1 µM
Outline: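 Human CYP3A4 dealkylates Luciferin-PPXE to luciferin, which luciferase detection converts to light. Substrate was at its KM (25uM), buffer 200mM KPO4, reaction 60 min at RT.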

Row | SMILES | outcome
10 | COCCNc1ncnc2ccc(-c3ccccc3OC)cc12 | inactive
11 | CS(=O)(=O)Nc1cccc(-c2nc(Nc3ccncc3)c3ccccc3n2)c1 | inactive
12 | COc1ccccc1-c1nc(Nc2ccncc2)c2ccccc2n1 | inactive
13 | CN(C)c1ccc(-c2cncnc2NCCN2CCOCC2)cc1 | inactive
14 | COc1ccccc1CNc1cc(-c2cccnc2)ncn1 | inactive
15 | CCNc1ncc2nc(CCc3ccccc3)c(=O)n(Cc3cccc(OC)c3)c2n1 | inactive
16 | CN(Cc1ccco1)c1ncnc2ccc(-c3cccc(NS(C)(=O)=O)c3)cc12 | inactive
17 | CN1CCN(c2ncnc3ccc(-c4cccc(C#N)c4)cc23)CC1 | inactive
18 | COc1cccc(-c2ccc3ncnc(N4CCNCC4)c3c2)c1 | inactive
19 | CN(C)c1ccc(-c2cc(N(C)Cc3ccco3)ncn2)cc1 | inactive
20 | COc1ccc2[nH]cc(CCNc3ncncc3-c3ccccc3OC)c2c1 | inactive
21 | COCCn1c(=O)c(-c2ccccc2)nc2cnc(Oc3cccc(Cl)c3)nc21 | inactive
22 | Cc1cnc(CNc2ncnc3ccc(-c4ccc(N(C)C)cc4)cc23)cn1 | inactive
23 | O=c1c(CCc2ccccc2)nc2cnc(Oc3ccccc3)nc2n1C1CC1 | inactive
24 | CCNc1ncc2nc(CCc3ccccc3)c(=O)n(CCC#N)c2n1 | inactive
25 | COc1ccc2[nH]cc(CCNc3cc(-c4cccc(C#N)c4)ncn3)c2c1 | inactive
26 | CN(C)c1ncc2nc(CCc3ccccc3)c(=O)n(CCC#N)c2n1 | inactive
27 | COc1ccccc1-c1ccc2ncnc(N3CCOCC3)c2c1 | inactive
28 | Cc1cnc(CNc2ncnc3ccc(-c4ccccc4C)cc23)cn1 | inactive

Target: Cytochrome P450 2D6 (Homo sapiens) (UniProt P10635)
Assay: qHTS Assay for Inhibitors and Substrates of Cytochrome P450 2D6 (AID 891); also: potency is read from the fitted curve at half-maximal effect; nearly all actives have a fitted effect of over 60% in size
Settings: recombinant CYP2D6, luciferin-ME EGE luminescence; series mostly up to 57.1 µM
Outline: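 Luminescent read-out of luciferin formed by 5 nM human CYP2D6 demethylating 30 uM Luciferin-ME EGE (Km level) over 60 min at room temperature after NADPH regeneration addition. Data normalized to full inhibition by 1.43 uM quinidine.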

Chain of Cytochrome P450 2D6 (Homo sapiens) (P10635 whole entry, looked up): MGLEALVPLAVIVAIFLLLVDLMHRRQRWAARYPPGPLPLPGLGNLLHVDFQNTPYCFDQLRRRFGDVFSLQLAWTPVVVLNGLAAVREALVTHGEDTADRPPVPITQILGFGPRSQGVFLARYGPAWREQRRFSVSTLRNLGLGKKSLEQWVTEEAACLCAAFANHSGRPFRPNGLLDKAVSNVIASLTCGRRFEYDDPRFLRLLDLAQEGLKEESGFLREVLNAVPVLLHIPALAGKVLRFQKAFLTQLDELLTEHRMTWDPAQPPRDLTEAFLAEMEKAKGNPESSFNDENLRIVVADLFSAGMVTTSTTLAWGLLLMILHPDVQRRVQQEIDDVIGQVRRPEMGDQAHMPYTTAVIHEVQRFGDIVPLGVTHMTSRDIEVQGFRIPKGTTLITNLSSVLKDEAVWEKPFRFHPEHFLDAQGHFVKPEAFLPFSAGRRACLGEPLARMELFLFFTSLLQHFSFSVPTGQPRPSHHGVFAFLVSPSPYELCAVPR

Row | SMILES | Potency
29 | COc1ccccc1CNc1cc(-c2cccnc2)ncn1 | 5.01 µM (active)
30 | CN(C)c1ccc(-c2cc(N(C)Cc3ccco3)ncn2)cc1 | 7.94 µM (active)
31 | COc1ccc2[nH]cc(CCNc3ncncc3-c3ccccc3OC)c2c1 | 1.26 µM (active)
32 | CCNc1ncc2nc(CCc3ccccc3)c(=O)n(CCC#N)c2n1 | 0.158 µM (active)
33 | CN(C)c1ncc2nc(CCc3ccccc3)c(=O)n(CCC#N)c2n1 | 2.51 µM (active)

Target: Cytochrome P450 2C19 (Homo sapiens) (UniProt P33261)
Assay: qHTS Assay for Inhibitors and Substrates of Cytochrome P450 2C19 (AID 899); also: potency is read from the fitted curve at half-maximal effect; nearly all actives have a fitted effect of over 60% in size
Settings: recombinant CYP2C19, luciferin-H EGE luminescence; series mostly up to 57.1 µM
Outline: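 Reactions contain 5nM enzyme, 10uM Luciferin-H EGE (KM) and 50mM KPO4; compound preincubates 10 min at 37C, NADPH regeneration starts turnover for 60 min. Luminescence after detection reagent gives activity.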

Chain of Cytochrome P450 2C19 (Homo sapiens) (P33261 whole entry, looked up): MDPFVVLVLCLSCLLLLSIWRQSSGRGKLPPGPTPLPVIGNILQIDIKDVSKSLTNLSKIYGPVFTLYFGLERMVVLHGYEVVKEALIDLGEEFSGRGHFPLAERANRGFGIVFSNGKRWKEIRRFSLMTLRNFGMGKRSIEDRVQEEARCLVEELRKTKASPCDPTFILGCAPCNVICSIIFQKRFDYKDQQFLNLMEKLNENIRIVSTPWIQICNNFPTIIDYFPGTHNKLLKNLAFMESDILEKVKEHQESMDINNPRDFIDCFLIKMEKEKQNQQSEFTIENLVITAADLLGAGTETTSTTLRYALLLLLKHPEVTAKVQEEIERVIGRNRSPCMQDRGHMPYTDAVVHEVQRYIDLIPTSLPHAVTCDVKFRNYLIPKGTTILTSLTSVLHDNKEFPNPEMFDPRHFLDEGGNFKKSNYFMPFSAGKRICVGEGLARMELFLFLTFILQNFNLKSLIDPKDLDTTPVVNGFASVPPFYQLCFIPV

Row | SMILES | Potency
34 | COCCNc1ncnc2ccc(-c3ccccc3OC)cc12 | 5.01 µM (active)
35 | CS(=O)(=O)Nc1cccc(-c2nc(Nc3ccncc3)c3ccccc3n2)c1 | 5.01 µM (active)
36 | CN(C)c1ccc(-c2cncnc2NCCN2CCOCC2)cc1 | 6.31 µM (active)
37 | CCNc1ncc2nc(CCc3ccccc3)c(=O)n(Cc3cccc(OC)c3)c2n1 | 6.31 µM (active)
38 | CN(Cc1ccco1)c1ncnc2ccc(-c3cccc(NS(C)(=O)=O)c3)cc12 | 7.94 µM (active)
39 | COc1cccc(-c2ccc3ncnc(N4CCNCC4)c3c2)c1 | 3.16 µM (active)
40 | COc1ccc2[nH]cc(CCNc3ncncc3-c3ccccc3OC)c2c1 | 0.0794 µM (active)
41 | COc1ccc2[nH]cc(CCNc3cc(-c4cccc(C#N)c4)ncn3)c2c1 | 7.94 µM (active)
42 | COc1ccccc1-c1ccc2ncnc(N3CCOCC3)c2c1 | 1.26 µM (active)

Tested on: not listed separately
Assay: qHTS Assay for Identification of Small Molecule Agonists for Hypoxia Response Element Signaling Pathway (AID 914; active = well fitted activation curve with a large enough effect in the signal ratio, with a control signal flat, not every such curve was filed as active; the % refers to the signal ratio; also: potency is read from the fitted curve at half-maximal effect; as to activation: % of control where 0% means no effect)
Settings: ME-180 HRE-bla reporter, beta-lactamase ratio, CoCl2, 17 h; activation: stronger effect = higher value
Outline: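 ME-180 cells carrying an HRE-driven beta-lactamase reporter were treated with compounds in a titration series plus an EC50 level of CoCl2 for 17 h at 37 degrees Celsius; CCF4 readout as the 460nm/530nm ratio gave AC50 values.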

Row | SMILES | Potency | activation
43 | CN(C)c1ncc2nc(-c3ccccc3)c(=O)n(C)c2n1 | 2.51 µM (active) | 
44 | CN(C)c1ccc(-c2cncnc2NCCN2CCOCC2)cc1 | 1.26 µM (active) | 
45 | COc1ccc(-c2nc3cnc(N4CCN(C)CC4)nc3n(CCc3ccccc3)c2=O)cc1 | 3.16 µM (active) | 
46 | COc1cccc(Nc2ncc3ncc(=O)n(Cc4ccc(F)cc4)c3n2)c1 |  | -20.2%
47 | N#CCCn1c(=O)c(-c2ccc(Cl)cc2)nc2cnc(N3CCOCC3)nc21 |  | 22.6%
48 | CCNc1ncc2nc(-c3ccc(OC)cc3)c(=O)n(C)c2n1 | 3.98 µM (active) | 

Target: Dual specificity protein kinase CLK4 (Homo sapiens) (UniProt Q9HAZ1)
Assay: qHTS Assay for Inhibitors of CDC-like Kinase 4 (Kinase-Glo Assay) (AID 1770); also: nearly all actives have a fitted effect of over 65% in size; also: potency is read from the fitted curve at half-maximal effect
Settings: recombinant Clk4, Kinase-Glo ATP depletion luminescence; series mostly up to 66.7 µM
Outline: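 Readout: Kinase-Glo luminescence from ATP left after a 4.5 h room-temperature reaction of 25 nM Clk4 with 100 uM RS peptide and 1 uM ATP (final). Buffer: 25 mM Tris pH 7.5, 10 mM MgCl2.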

Chain of Dual specificity protein kinase CLK4 (Homo sapiens) (Q9HAZ1 whole entry, looked up): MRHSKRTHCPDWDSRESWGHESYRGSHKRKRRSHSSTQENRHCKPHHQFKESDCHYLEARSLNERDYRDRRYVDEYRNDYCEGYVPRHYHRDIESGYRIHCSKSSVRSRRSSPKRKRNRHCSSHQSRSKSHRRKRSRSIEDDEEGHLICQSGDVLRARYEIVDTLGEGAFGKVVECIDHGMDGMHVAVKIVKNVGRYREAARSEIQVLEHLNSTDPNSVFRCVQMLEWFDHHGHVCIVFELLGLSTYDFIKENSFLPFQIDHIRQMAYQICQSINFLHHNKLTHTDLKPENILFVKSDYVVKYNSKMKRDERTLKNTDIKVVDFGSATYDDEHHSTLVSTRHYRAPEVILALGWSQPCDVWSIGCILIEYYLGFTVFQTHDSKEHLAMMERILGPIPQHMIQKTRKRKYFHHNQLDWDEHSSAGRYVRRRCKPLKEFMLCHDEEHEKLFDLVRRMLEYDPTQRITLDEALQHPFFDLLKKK

Row | SMILES | Potency
49 | COCCNc1ncnc2ccc(-c3ccccc3OC)cc12 | 15.8 µM (active)
50 | O=c1c(-c2cccc(F)c2)nc2cncnc2n1Cc1ccc(F)cc1 | inactive
51 | CS(=O)(=O)Nc1cccc(-c2nc(Nc3ccncc3)c3ccccc3n2)c1 | 12.6 µM (active)
52 | O=c1c(CCc2ccccc2)nc2cnc(N3CCNCC3)nc2n1Cc1cccs1 | inactive
53 | COc1ccccc1-c1nc(Nc2ccncc2)c2ccccc2n1 | 14.1 µM (active)
54 | COc1ccc(Oc2ncc3nc(-c4ccc(F)cc4)c(=O)n(C[C@H]4CCCO4)c3n2)cc1 | inactive
55 | COCCn1c(=O)c(CCc2ccccc2)nc2cnc(Oc3ccccc3)nc21 | inactive
56 | CN(C)c1ncc2nc(-c3ccccc3)c(=O)n(C)c2n1 | inactive
57 | COc1ncc2nc(-c3ccccc3)c(=O)n(CCc3ccccc3)c2n1 | inactive
58 | CN(C)c1ccc(-c2cncnc2NCCN2CCOCC2)cc1 | inactive
59 | COc1ccc(-c2nc3cnc(N4CCN(C)CC4)nc3n(CCc3ccccc3)c2=O)cc1 | inactive
60 | COc1ccccc1CNc1cc(-c2cccnc2)ncn1 | 25.1 µM (active)
61 | CCNc1ncc2nc(CCc3ccccc3)c(=O)n(Cc3cccc(OC)c3)c2n1 | inactive
62 | CN(Cc1ccco1)c1ncnc2ccc(-c3cccc(NS(C)(=O)=O)c3)cc12 | 7.08 µM (active)
63 | CN(C)c1nc(-c2cccc(C#N)c2)nc2ccccc12 | 15.8 µM (active)
64 | CN1CCN(c2ncnc3ccc(-c4cccc(C#N)c4)cc23)CC1 | 15.8 µM (active)
65 | COc1cccc(Nc2ncc3ncc(=O)n(Cc4ccc(F)cc4)c3n2)c1 | 3.98 µM (active)
66 | COc1ccccc1CNc1ccnc(-c2cccc(NS(C)(=O)=O)c2)n1 | 28.2 µM (active)
67 | COc1cccc(-c2ccc3ncnc(N4CCNCC4)c3c2)c1 | 1.78 µM (active)
68 | N#CCCn1c(=O)c(-c2ccc(Cl)cc2)nc2cnc(N3CCOCC3)nc21 | inactive

Row | SMILES | Potency
69 | CCNc1ncc2nc(-c3ccc(OC)cc3)c(=O)n(C)c2n1 | inactive
70 | O=c1c(CCc2ccccc2)nc2cnc(Nc3ccccc3)nc2n1C[C@H]1CCCO1 | inactive
71 | CN(C)c1ccc(-c2cc(N(C)Cc3ccco3)ncn2)cc1 | 25.1 µM (active)
72 | COc1ccccc1CNc1ccnc(-c2cccnc2)n1 | 28.2 µM (active)
73 | CN(C)c1ncnc2ccc(-c3cccc(NS(C)(=O)=O)c3)cc12 | 11.2 µM (active)
74 | CN1CCN(c2ncnc3ccc(-c4ccccc4C(F)(F)F)cc23)CC1 | inactive
75 | COc1ccc2[nH]cc(CCNc3ncncc3-c3ccccc3OC)c2c1 | 8.91 µM (active)
76 | COCCn1c(=O)c(-c2ccccc2)nc2cnc(Oc3cccc(Cl)c3)nc21 | inactive
77 | Cc1cnc(CNc2ncnc3ccc(-c4ccc(N(C)C)cc4)cc23)cn1 | 8.91 µM (active)
78 | COc1ccc(Oc2ncc3nc(-c4cc(F)cc(F)c4)c(=O)n(C4CC4)c3n2)cc1 | inactive
79 | COc1ccccc1-c1ccc2ncnc(N3CCNCC3)c2c1 | 4.47 µM (active)
80 | O=c1c(CCc2ccccc2)nc2cnc(Oc3ccccc3)nc2n1C1CC1 | inactive
81 | Cn1c(=O)c(-c2ccc(Cl)cc2)nc2cncnc21 | inactive
82 | COc1ccccc1-c1nccc(NCc2cccs2)n1 | inactive
83 | CCNc1ncc2nc(CCc3ccccc3)c(=O)n(CCC#N)c2n1 | inactive
84 | COc1ccc2[nH]cc(CCNc3cc(-c4cccc(C#N)c4)ncn3)c2c1 | 25.1 µM (active)
85 | CN(C)c1ncc2nc(CCc3ccccc3)c(=O)n(CCC#N)c2n1 | inactive
86 | COc1ccccc1-c1ccc2ncnc(N3CCOCC3)c2c1 | 11.2 µM (active)
87 | COc1ccccc1CNc1cc(-c2ccccc2CN(C)C)ncn1 | inactive
88 | Cc1cnc(CNc2ncnc3ccc(-c4ccccc4C)cc23)cn1 | 28.2 µM (active)
